Where “and” joins values, the source holds several entries; their conditions need not be identical. Equal values may be shown once. A structure can be active in one record and inactive in another. Calls of active or inactive are those of the source. Unless noted, calls follow the shape of the dose curve; as a rule, active = well fitted curve in the direction sought with a large enough effect in the repeat runs; inconclusive = weak or mixed curves; inactive = no such curve, though single readings can be large; an effect the other way counts as inactive or inconclusive.

Assay [1] in a line: qHTS assay to identify small molecule antagonists of the thyroid receptor (TR) signaling pathway - cell viability counter screen (AID 743064). Also: nearly all actives have a fitted effect of over 50% in size. Also: potency is read from the fitted curve at half-maximal effect. The gist of the method:
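GH3.TRE-Luc rat pituitary cells dosed after 4 hr plating, co-stimulated with T3 at 1 nM final, incubated 23.5 h at 37 C. Viability measured in the same wells by CellTiter-Fluor fluorescence after 30 min further at 37 C.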

Assay [2] has as its target Estrogen receptor (Homo sapiens) (UniProt P03372). Briefly: qHTS assay to identify small molecule antagonists of the estrogen receptor alpha (ER-alpha) signaling pathway (AID 743069; active = well fitted curve in the direction sought with a large enough effect in the signal ratio in the repeat runs, not every such curve was filed as active; inconclusive = weak or mixed curves, or effect the other way; inactive = no such curve, though single readings can be large or run the other way; the % refers to the signal ratio; also: potency is read from the fitted curve at half-maximal effect). In short, it runs like this:
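ER-alpha-UAS-bla GripTite HEK293 line; 2% charcoal-stripped FBS overnight; plated, 4 hr 37C/5% CO2; cpd in DMSO + 17beta-estradiol, 18 hr 37C; LiveBLAzer B/G FRET substrate 2 hr RT; fluorescence intensity.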

The nature of assay [3]: qHTS assay to identify small molecule antagonists of the estrogen receptor alpha (ER-alpha) signaling pathway - cell viability counter screen (AID 743074; calls by dose curve;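 also: HEK293 cells carrying ER-alpha-UAS-bla reporter stimulated with 17beta-estradiol; nearly all actives have a fitted effect of over 45% in size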; also: potency is read from the fitted curve at half-maximal effect). A general note: qHTS replaces the single test concentration by a dilution series.
For assay [4], the target named is Estrogen receptor (Homo sapiens) (UniProt P03372). Briefly: qHTS assay to identify small molecule agonists of the estrogen receptor alpha (ER-alpha) signaling pathway (AID 743075; calls by dose curve;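 also: HEK293 GripTite cells with ER-alpha and UAS-driven beta-lactamase reporter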).
Chain of Estrogen receptor (Homo sapiens) (P03372 whole entry, looked up): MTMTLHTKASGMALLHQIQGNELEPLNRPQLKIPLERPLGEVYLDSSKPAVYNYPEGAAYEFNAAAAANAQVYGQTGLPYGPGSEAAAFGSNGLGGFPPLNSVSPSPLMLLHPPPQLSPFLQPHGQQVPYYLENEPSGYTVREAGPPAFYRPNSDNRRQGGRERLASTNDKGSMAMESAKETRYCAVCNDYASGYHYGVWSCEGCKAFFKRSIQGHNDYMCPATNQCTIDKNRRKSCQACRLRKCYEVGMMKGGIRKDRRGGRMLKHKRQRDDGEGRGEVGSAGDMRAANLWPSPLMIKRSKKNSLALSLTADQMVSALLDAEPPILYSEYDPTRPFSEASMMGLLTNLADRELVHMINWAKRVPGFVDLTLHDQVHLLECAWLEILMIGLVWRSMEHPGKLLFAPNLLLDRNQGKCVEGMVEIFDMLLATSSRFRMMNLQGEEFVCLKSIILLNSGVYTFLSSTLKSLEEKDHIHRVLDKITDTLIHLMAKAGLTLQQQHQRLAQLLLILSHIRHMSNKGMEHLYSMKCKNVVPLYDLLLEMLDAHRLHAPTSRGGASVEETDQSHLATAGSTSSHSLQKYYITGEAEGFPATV
Assay [5] can be described thus: qHTS assay to identify small molecule antagonists of the estrogen receptor alpha (ER-alpha) signaling pathway using the BG1 cell line - cell viability counter screen (AID 743081).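 Also: compound given together with 17beta-estradiol as the ER stimulus; nearly all actives have a fitted effect of over 45% in size.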 Also: potency is read from the fitted curve at half-maximal effect.
The target in a further assay is Aromatase (Homo sapiens) (UniProt P11511). Briefly: qHTS assay to identify aromatase inhibitors (AID 743083). Also: nearly all actives have a fitted effect of over 55% in size.
Chain of Aromatase (Homo sapiens) (P11511 whole entry, looked up): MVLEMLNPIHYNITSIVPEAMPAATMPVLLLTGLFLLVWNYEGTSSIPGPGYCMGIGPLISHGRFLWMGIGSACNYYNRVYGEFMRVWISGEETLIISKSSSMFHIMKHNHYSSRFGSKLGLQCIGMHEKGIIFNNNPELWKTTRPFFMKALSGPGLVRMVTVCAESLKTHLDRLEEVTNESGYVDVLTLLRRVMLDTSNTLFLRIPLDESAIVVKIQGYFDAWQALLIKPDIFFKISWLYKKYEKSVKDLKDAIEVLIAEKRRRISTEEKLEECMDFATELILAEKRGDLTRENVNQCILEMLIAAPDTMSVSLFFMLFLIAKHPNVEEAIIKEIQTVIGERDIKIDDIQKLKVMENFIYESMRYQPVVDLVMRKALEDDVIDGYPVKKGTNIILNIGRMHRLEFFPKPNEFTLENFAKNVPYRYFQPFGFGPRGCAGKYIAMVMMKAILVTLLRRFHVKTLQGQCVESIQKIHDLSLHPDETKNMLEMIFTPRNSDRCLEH
Assay [6] deals with Estrogen receptor (Homo sapiens) (UniProt P03372). Briefly: qHTS assay to identify small molecule agonists of the estrogen receptor alpha (ER-alpha) signaling pathway using the BG1 cell line (AID 743079). Also: nearly all actives have a fitted effect of over 20% in size. Also: potency is read from the fitted curve at half-maximal effect. The settings on record: BG1Luc4E2 cells, ERE-luciferase agonist, 22 h; activation: at 70.3 µM (top of the series).
Assay [7] in a line: qHTS assay to identify small molecule antagonists of the estrogen receptor alpha (ER-alpha) signaling pathway using the BG1 cell line (AID 743080; calls by dose curve;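 also: BG1 cells stimulated with 17beta-estradiol alongside compound; nearly all actives have a fitted effect of over 25% in size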). The gist of the method:
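BG1-Luc-4E2 cells (endogenous full-length ER-alpha, 4xERE luciferase) hormone-starved 5 days in charcoal-stripped FBS, plated 4,000/well for 24 h, then compound plus 17beta-estradiol for 21.5 h at 37 C; ONE-Glo luminescence read.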

The subject of assay [8] is thyroid hormone receptor (rat, GH3 cells). Briefly: qHTS assay to identify small molecule agonists of the thyroid receptor (TR) signaling pathway (AID 743066; calls by dose curve).

As for `CCC(C)[C@H]1O[C@]2(C=C[C@@H]1C)C[C@@H]1C[C@@H](C/C=C(\C)[C@@H](O[C@H]3C[C@H](OC)[C@@H](O[C@H]4C[C@H](OC)[C@H](NC(C)=O)[C@H](C)O4)[C@H](C)O3)[C@@H](C)/C=C/C=C3\CO[C@@H]4[C@H](O)C(C)=C[C@@H](C(=O)O1)[C@]34O)O2` (stereo not given in full), the Potency in assay [1] was 2.66 µM (active) and 7.5 µM (active); in [2], 1.69 µM [inconclusive] (active); in assay [3], 8.49 µM (active) and 26.8 µM (active); in assay [5] it was 23.7 µM (active) and inactive. In addition, the Potency result (in assay [4]; with Aromatase (Homo sapiens)) was “inactive” in each case.
As to `NC[C@@H]1O[C@H](O[C@H]2[C@@H](O)[C@H](O[C@@H]3[C@@H](O)[C@H](N)C[C@H](N)[C@H]3O[C@H]3O[C@H](CO)[C@@H](O)[C@H](O)[C@H]3N)O[C@@H]2CO)[C@H](N)[C@@H](O)[C@@H]1O`, the Potency result in [1], in assay [2], in assay [3], in assay [4], in assay [7] and in assay [5] was “inactive” each time. The Potency result with Aromatase (Homo sapiens) is “inactive”. Moreover, the Potency in [6] is 26.6 µM (active).
Turning to `CCCCCCCCCCCCCCCC(=O)OC[C@@H](O)[C@H]1OC[C@H](O)[C@H]1O`, the Potency entry in assay [1], in assay [2], in [4], in assay [6], in [7] and in assay [5] was “inactive” in each case. In the assay with Aromatase (Homo sapiens), the Potency entry is “inactive”.
`CCCN(CC)C(CC)C(=O)Nc1c(C)cccc1C` (stereo not given): the Potency result in assay [1], in assay [8], in [3], in [4], in [6] and in [7] was “inactive” throughout. In addition, the Potency result in the assay with Aromatase (Homo sapiens) is “inactive”.
As to `CCC[C@@]1(CCc2ccccc2)CC(O)=C([C@H](CC)c2cccc(NS(=O)(=O)c3ccc(C(F)(F)F)cn3)c2)C(=O)O1`, the Potency entry (in assay [1]; in assay [8]; in assay [3]; in assay [5]; with Aromatase (Homo sapiens)) was “inactive” in each case.
In the case of `COC(=O)C1=C(C)NC(C)=C(C(=O)O[C@H]2CCN(Cc3ccccc3)C2)[C@H]1c1cccc([N+](=O)[O-])c1`, the Potency in assay [1] was 13.3 µM (active); in assay [2], 26.8 µM [inhibitor] (active). The Potency result (in assay [3]; in assay [4]; in [6]; in [7]; with Aromatase (Homo sapiens)) was “inactive” in each case.
As to `FCOC(C(F)(F)F)C(F)(F)F`, the Potency result in [1], in assay [2], in assay [3], in [4], in assay [6] and in assay [7] was “inactive” throughout. In addition, the Potency result (in assay [5]; with Aromatase (Homo sapiens)) was “inactive” in each case.
As for `CCN(CC)CCCC(C)Nc1cc(/C=C/c2ccccc2Cl)nc2cc(Cl)ccc12` (stereo not given), in assay [1], the Potency is 26.6 µM (active). For the same compound, the Potency result in assay [2], in assay [3], in assay [4], in assay [6] and in assay [7] was “inactive” throughout.
As to `CC1(C)S[C@@H]2[C@H](NC(=O)Cc3ccccc3)C(=O)N2[C@H]1C(=O)O`, the Potency result in assay [1], in [2], in assay [3], in [4], in [6] and in [7] was “inactive” throughout. Moreover, the Potency result (in assay [5]; with Aromatase (Homo sapiens)) was “inactive” each time.
As to `NC(=O)C[C@@H](N)C(=O)O`, the Potency result (in assay [1]; in assay [8]; in assay [3]; with Aromatase (Homo sapiens)) was “inactive” each time.
For the compound `CC(C)CCC[C@@H](C)[C@H]1CC(=O)C2=C3CC[C@H]4C[C@@H](O)CC[C@]4(C)[C@H]3CC[C@@]21C`, the Potency entry in assay [1], in [8], in assay [2], in assay [4], in assay [6] and in assay [7] was “inactive” throughout. For the same compound, the Potency entry (in [5]; in the assay with Aromatase (Homo sapiens)) was “inactive” in each case.
In the case of `CCCCCCCCCCCCCCCCCC(=O)[O][Al]`, the Potency entry in [1], in [8], in [2], in assay [4], in assay [6] and in assay [7] was “inactive” each time. The Potency entry (in assay [5]; with Aromatase (Homo sapiens)) was “inactive” in each case.
In the case of `C[N+]1(C)[C@@H]2CC(OC(=O)C(O)(c3cccs3)c3cccs3)C[C@H]1[C@@H]1O[C@@H]12` (stereo not given in full), the Potency result in [1], in assay [2], in assay [3], in assay [4], in assay [7] and in assay [5] was “inactive” each time. Moreover, the Potency result with Aromatase (Homo sapiens) was “inactive”.
Consider `C=C1c2c(Cl)ccc(O)c2C(O)=C2C(=O)[C@]3(O)C(O)=C(C(N)=O)C(=O)[C@@H](N(C)C)[C@@H]3[C@@H](O)[C@H]12`, for which the Potency entry in [1], in assay [8], in assay [3], in [4], in assay [6] and in assay [7] was “inactive” each time. Besides, the Potency result (in assay [5]; in the assay with Aromatase (Homo sapiens)) was “inactive” in each case.
As to `CCC(=O)NCCC1CCc2ccc3c(c21)CCO3` (stereo not given), the Potency result (in assay [1]; in assay [8]; in [3]; in assay [4]; in [5]; with Aromatase (Homo sapiens)) was “inactive” throughout. Moreover, the Potency in [6] is 4.22 µM (active).
In the case of `C[C@]12C=CC(=O)N[C@@H]1CC[C@@H]1[C@@H]2CC[C@]2(C)[C@@H](C(=O)Nc3cc(C(F)(F)F)ccc3C(F)(F)F)CC[C@@H]12`, the Potency entry (in assay [1]; in assay [8]; in [4]; in assay [5]; with Aromatase (Homo sapiens)) was “inactive” each time.
For `CCCc1nc(C(C)(C)O)c(C(=O)OCc2oc(=O)oc2C)n1Cc1ccc(-c2ccccc2-c2nn[nH]n2)cc1`, the Potency result (in assay [1]; in assay [8]; in assay [3]; in assay [5]; with Aromatase (Homo sapiens)) was “inactive” throughout.
Take `CCOc1cc(-c2nccc3cc(OC)c(OC)cc23)cc(OCC)c1OCC`: the Potency in assay [1] is 29.8 µM (active). For the same compound, the Potency result in [8], in assay [3] and in [4] was “inactive” each time.
In the case of `NCCCC[C@H](N)C(=O)O`, the Potency entry in assay [1], in assay [2], in assay [3], in assay [4], in assay [6] and in [7] was “inactive” each time. The Potency result (in assay [5]; in the assay with Aromatase (Homo sapiens)) was “inactive” in each case.
As for `Cc1cccc(Nc2ncccc2C(=O)O)c1C`, the Potency result (in assay [1]; in [8]; in assay [3]; in assay [4]; in assay [5]; with Aromatase (Homo sapiens)) was “inactive” in each case.
For `CC(=O)Nc1c(I)c(C(=O)N[C@H]2C(O)O[C@H](CO)[C@@H](O)[C@@H]2O)c(I)c(N(C)C(C)=O)c1I` (stereo not given in full), the Potency result in assay [1], in [2], in assay [3], in [4], in assay [6] and in assay [7] was “inactive” in each case. The Potency entry (in [5]; with Aromatase (Homo sapiens)) was “inactive” each time.
`CN[C@@H]1CCc2[nH]c3ccc(C(N)=O)cc3c2C1`: the Potency result (in assay [1]; in assay [8]; in [3]; in assay [5]; in the assay with Aromatase (Homo sapiens)) was “inactive” each time.
